# In PubChem BioAssay:
# Activity calls are given as the source filed them.
# Tests used:
# [1] = biological target: Albumin (Bos taurus) (UniProt P02769); test: compounds binding labelled BSA control protein – biochemical, small-molecule microarray, Alexa647 label, 635/667 nm fluorescence, artefact control for SMM control protein annotation, profiling panel (AID 1118); conditions: BSA-A647 binding, fluorescence 635 nm, higher = more signal;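 further: score merges 667 nm emission intensity and signal-to-noise per printed compound spot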
# [2] = probe aXIP binding to arrayed compounds – biochemical, NeuroSMM set, 635/667 nm fluorescence, primary screen (AID 1119); conditions: small-molecule microarray, higher = more signal, called active from +8 up or from −8 down;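 further: probe is the protein aXip251-270 applied at 1 µg/mL to compound-printed slides; binding of probe to printed compounds measured as 667 nm fluorescence plus signal to noise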
# [3] = probe aNOTCH3 binding on compound microarray – biochemical, small-molecule microarray, 635/667 nm fluorescence, primary screen (AID 1120); conditions: higher = more signal;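 further: probe is a biotin-tagged antibody raised against NOTCH3 rather than NOTCH3 protein; score merges spot fluorescence near 667 nm with spot signal to noise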
# [4] = probe aNOTCH2 binding on compound microarray – biochemical, small-molecule microarray, 635/667 nm fluorescence, primary screen (AID 1121); conditions: higher = more signal;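 further: score merges feature fluorescence read at 667 nm with its signal to noise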
# [5] = biological target: Carbonic anhydrase 2 (Homo sapiens) (UniProt P00918); test: compounds binding carbonic anhydrase 2 – biochemical, small-molecule microarray, Alexa647-labelled CAII, profiling panel (AID 1122); conditions: CAII-A647 binding fluorescence, higher = more signal
# [6] = COS7 lysate on small-molecule microarray, probe aHis, 635 nm (AID 1123); conditions: COS7 cell lysate, fluorescence, higher = more signal;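 further: z-score combines 667nm fluorescence intensity with signal-to-noise per printed compound spot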
# [7] = probe aLAP1 signal on lysate-treated microarray – cell lysate, small-molecule microarray, COS7 lysate, primary screen (AID 1124); conditions: probe aLAP1, fluorescence, higher = more signal;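 further: lysate comes from COS7 cells expressing LAP1 and is applied at 0.3 µg/mL; score merges spot fluorescence near 667 nm with signal-to-noise over triplicate slides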
# [8] = test system: Sam68 (KHDRBS1); test: compounds binding KHDRBS1 protein – biochemical, small-molecule microarray, 635 nm fluorescence, primary screen (AID 1125); conditions: higher = more signal;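 further: score merges 667 nm channel intensity with signal to noise over triplicate slides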
# [9] = test system: Chordin-like protein 2 (CHRDL2); test: compounds binding chordin-like 2 – biochemical, small-molecule microarray, 635 nm fluorescence, primary screen (AID 1126); conditions: fluorescence 635 nm, higher = more signal;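 further: printed compound slides probed with Chrdl2 protein at 4 µg/mL for 1 h at 4 C; score merges 667 nm emission intensity with signal to noise over three replicate slides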
# [10] = biological target: Concanavalin-A (Canavalia ensiformis) (UniProt P02866); test: compounds binding concanavalin A lectin – biochemical, small-molecule microarray, Alexa647 label, 635 nm, artefact control for SMM control protein annotation, primary screen (AID 1127); conditions: ConA-A647 binding fluorescence, higher = more signal;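 further: z combines 667 nm emission intensity with signal-to-noise across three replicate slides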
# [11] = compounds binding Alexa647 anti-His antibody – biochemical, small-molecule microarray, 635 nm fluorescence, artefact control for SMM control protein annotation, primary screen (AID 1128); conditions: higher = more signal;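 further: score merges feature fluorescence with signal-to-noise for each printed compound spot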
# [12] = test system: Human papillomavirus type 1a E7 protein (residues 1-88); test: HPV1a E7 small-molecule binders, primary screen, biochemical, small-molecule microarray, residues 1-88, 635 nm (AID 1129); conditions: small-molecule microarray binding, fluorescence 635 nm; higher = more signal
# [13] = biological target: Focal adhesion kinase 1 (Homo sapiens) (UniProt Q05397); test: PTK2 protein binding on printed compound slides – biochemical, small-molecule microarray, 635/667 nm fluorescence, BSA, DTT, primary screen (AID 1130); conditions: 635 nm fluorescence, higher = more signal;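 further: composite of spot emission at 667 nm and signal to noise over triplicate slides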
# [14] = test system: Fibrinogen (Alexa647-labelled); test: Alexa647-fibrinogen binding to printed small molecules – biochemical, small-molecule microarray, 635/667 nm fluorescence, artefact control for SMM control-protein annotation, profiling panel (AID 1131); conditions: fibrinogen-A647 binding fluorescence, higher = more signal;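 further: z-score merges 667 nm fluorescence with per-spot signal-to-noise over triplicate slides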
# [15] = biological target: Follistatin (Homo sapiens) (UniProt P19883); test: FST protein binding to printed compounds – biochemical, small-molecule microarray, 635/667 nm fluorescence, primary screen (AID 1132); conditions: 635 nm fluorescence, higher = more signal
# [16] = biological target: Fibroblast growth factor 2 (Homo sapiens) (UniProt P09038); test: basic fibroblast growth factor binding to printed compounds – biochemical, small-molecule microarray, 635/667 nm fluorescence, primary screen (AID 1133); conditions: FGF2, fluorescence 635/667, higher = more signal
# [17] = JC-1 mitochondrial potential readout, lung cancer cells – cell-based, A549, JC-1 fluorescence, basal, 24 h, 100 nL, profiling panel (AID 1138); conditions: higher = more signal;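 further: A549 lung adenocarcinoma cells under basal conditions with no added stimulus; test concentration not given here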
# [18] = test system: Lefty1; test: Lefty1 protein binding to printed compounds – biochemical, small-molecule microarray, 635/667 nm fluorescence, primary screen (AID 1139); conditions: fluorescence 635/667, higher = more signal
# [19] = test system: wheat germ agglutinin (Triticum aestivum), Alexa647-labelled; test: Alexa647-WGA lectin binding to printed small molecules – biochemical, small-molecule microarray, 635/667 nm fluorescence, artefact control for SMM control-protein annotation, profiling panel (AID 1140); conditions: WGA-A647 binding, 635 nm fluorescence, higher = more signal;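 further: score merges 667 nm feature emission with signal to noise over triplicate slides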
# [20] = biological target: Luciferin 4-monooxygenase (Photinus pyralis) (UniProt P08659); test: inhibition of purified Photinus pyralis luciferase – biochemical, luminescence, purified enzyme, 2006 set, primary screen (AID 1141); conditions: purified firefly luciferase, SteadyGlo luminescence, 30 min; higher = more signal, called active from +8 up or from −8 down;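 further: cell-free assay with purified firefly luciferase at 100 ng per well in PBS; test concentration not given here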
# Sequence of Luciferin 4-monooxygenase (Photinus pyralis) (P08659 whole entry, looked up): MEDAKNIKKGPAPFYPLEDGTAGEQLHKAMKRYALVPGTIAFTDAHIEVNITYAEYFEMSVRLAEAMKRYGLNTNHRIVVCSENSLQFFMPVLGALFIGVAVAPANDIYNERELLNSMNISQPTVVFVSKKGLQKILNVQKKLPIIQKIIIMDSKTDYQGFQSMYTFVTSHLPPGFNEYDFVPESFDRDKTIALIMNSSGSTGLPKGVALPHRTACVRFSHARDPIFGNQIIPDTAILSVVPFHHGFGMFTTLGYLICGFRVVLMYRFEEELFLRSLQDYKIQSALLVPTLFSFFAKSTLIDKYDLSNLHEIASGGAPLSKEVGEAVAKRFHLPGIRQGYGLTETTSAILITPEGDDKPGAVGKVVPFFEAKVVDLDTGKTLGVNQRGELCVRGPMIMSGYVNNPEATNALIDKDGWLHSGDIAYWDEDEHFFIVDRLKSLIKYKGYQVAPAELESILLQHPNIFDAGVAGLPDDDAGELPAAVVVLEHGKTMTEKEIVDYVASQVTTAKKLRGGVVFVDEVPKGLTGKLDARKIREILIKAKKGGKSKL
# Sequence of Focal adhesion kinase 1 (Homo sapiens) (Q05397 whole entry, looked up): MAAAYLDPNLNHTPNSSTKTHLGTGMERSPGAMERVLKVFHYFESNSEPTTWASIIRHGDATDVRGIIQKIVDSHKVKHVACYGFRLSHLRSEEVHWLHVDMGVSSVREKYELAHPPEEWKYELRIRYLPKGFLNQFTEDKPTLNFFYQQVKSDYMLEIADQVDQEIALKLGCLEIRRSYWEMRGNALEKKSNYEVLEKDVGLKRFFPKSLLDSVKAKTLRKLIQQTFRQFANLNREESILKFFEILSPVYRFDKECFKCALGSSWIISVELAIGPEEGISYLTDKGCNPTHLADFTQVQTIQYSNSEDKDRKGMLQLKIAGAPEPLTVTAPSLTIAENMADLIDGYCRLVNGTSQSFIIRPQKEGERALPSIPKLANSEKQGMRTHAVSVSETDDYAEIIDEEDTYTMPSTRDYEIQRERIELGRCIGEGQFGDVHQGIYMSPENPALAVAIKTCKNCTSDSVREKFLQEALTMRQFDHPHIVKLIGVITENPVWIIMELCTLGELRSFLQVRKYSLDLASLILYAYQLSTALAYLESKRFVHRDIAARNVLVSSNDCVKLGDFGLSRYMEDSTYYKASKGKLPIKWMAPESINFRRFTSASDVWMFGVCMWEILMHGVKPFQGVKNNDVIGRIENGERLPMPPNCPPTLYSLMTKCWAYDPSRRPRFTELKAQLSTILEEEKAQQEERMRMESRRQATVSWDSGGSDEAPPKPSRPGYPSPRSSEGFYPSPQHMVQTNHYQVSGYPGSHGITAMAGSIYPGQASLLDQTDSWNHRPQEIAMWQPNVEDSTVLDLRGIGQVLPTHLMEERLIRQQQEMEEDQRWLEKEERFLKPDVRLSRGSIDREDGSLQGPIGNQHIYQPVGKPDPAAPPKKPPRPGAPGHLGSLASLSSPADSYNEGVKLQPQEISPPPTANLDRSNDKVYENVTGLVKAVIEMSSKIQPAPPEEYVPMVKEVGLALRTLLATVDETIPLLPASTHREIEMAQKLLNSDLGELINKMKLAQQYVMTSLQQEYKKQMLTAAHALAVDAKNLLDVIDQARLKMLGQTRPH
# Sequence of Follistatin (Homo sapiens) (P19883 whole entry, looked up): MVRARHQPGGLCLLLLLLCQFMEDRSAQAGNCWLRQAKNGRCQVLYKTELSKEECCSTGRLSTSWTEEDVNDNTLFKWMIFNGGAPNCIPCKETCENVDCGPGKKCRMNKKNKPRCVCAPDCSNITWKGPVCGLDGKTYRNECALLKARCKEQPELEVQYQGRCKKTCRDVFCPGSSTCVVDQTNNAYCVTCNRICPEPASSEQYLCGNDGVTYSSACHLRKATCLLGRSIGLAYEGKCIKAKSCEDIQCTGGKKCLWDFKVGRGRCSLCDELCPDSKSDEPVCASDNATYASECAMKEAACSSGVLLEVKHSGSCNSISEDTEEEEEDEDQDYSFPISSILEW
# Sequence of Concanavalin-A (Canavalia ensiformis) (P02866 whole entry, looked up): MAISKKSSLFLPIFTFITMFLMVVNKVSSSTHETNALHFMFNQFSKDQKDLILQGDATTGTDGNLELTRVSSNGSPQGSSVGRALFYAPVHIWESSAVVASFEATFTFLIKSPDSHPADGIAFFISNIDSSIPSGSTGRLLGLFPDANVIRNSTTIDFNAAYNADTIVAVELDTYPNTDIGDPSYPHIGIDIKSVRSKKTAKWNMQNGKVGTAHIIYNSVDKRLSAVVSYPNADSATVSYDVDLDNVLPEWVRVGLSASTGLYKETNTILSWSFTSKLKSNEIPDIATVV
# Sequence of Albumin (Bos taurus) (P02769 whole entry, looked up): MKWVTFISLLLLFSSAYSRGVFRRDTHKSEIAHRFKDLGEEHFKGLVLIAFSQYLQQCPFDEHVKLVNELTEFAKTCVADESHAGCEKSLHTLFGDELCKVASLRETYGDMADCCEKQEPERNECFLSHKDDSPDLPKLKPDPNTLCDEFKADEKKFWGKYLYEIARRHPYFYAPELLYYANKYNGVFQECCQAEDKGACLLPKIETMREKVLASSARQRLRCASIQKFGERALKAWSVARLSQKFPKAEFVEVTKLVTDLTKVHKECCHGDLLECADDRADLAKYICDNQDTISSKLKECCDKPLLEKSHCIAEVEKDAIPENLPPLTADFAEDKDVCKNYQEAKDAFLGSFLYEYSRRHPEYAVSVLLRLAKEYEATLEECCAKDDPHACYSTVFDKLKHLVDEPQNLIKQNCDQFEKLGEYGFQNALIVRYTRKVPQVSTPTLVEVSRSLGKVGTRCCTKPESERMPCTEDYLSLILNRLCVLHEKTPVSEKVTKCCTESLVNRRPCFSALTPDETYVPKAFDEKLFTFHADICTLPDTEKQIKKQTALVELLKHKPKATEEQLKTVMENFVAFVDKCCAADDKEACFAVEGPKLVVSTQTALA
# Sequence of Fibroblast growth factor 2 (Homo sapiens) (P09038 whole entry, looked up): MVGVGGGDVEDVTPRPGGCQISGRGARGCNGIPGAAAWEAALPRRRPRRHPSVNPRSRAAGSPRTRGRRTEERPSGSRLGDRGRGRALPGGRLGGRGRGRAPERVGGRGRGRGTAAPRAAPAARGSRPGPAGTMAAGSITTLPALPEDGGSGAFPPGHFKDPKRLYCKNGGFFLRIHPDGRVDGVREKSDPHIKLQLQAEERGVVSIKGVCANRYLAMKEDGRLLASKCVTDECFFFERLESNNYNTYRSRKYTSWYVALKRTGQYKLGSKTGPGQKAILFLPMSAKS
SMILES,composite z-score [1],composite Z-score [2],composite z-score [3],composite z-score [4],composite z-score [5],composite z-score [6],composite z-score [7],composite z-score [8],composite z-score [9],composite z-score [10],composite z-score [11],composite z-score [12],composite z-score [13],composite z-score [14],composite z-score [15],composite z-score [16],z-score [17],composite z-score [18],composite z-score [19],z-score [20]
CC(C)C[C@@H]1NC(=O)[C@@H]2C[C@H](C(=O)NCCCCCNC(=O)CS)[C@H](c3cccc(OCCO)c3)N2C1=O,-1.16,0.262 (inactive),0.0469,-0.0624,0.588,1.47,-0.383,1.31,0.767,1.18,2.82,1.18,1.35,0.837,1.38,1.3,-0.018,1.13,1.23,-2.15 (inactive)
Cc1ccc(S[C@]2(C(=O)NCCN3CCOCC3)CC(=O)N(Cc3cc(C(F)(F)F)cc(C(F)(F)F)c3)[C@@H]2c2ccc(CO)cc2)cc1,0.0152,-0.654 (inactive),-0.304,-0.0846,0.78,0.244,0.248,-0.142,-1.01,-0.664,-1.03,0.624,0.151,-0.899,-1.09,-1.21,1.59,-1.1,-1.54,-0.682 (inactive)
C=CC[C@]1(C(=O)N(C)C)N=C(c2ccc(OCCCO)cc2)O[C@H]1c1ccccc1CN=[N+]=[N-],0.79,0.328 (inactive),-0.014,0.0111,0.548,2.11,0.79,1.04,-0.474,1.11,1.84,1.23,0.418,0.415,1.27,0.521,2.49,-0.168,0.757,-1.12 (inactive)
Cc1ccc(S[C@]2(C(=O)NC3CC3)CC(=O)N(Cc3ccccc3C(F)(F)F)[C@@H]2c2ccc(CO)cc2I)cc1,-1.2,-0.275 (inactive),-0.0311,-0.0708,0.653,0.898,0.417,0.547,-0.229,-0.387,-1.01,0.303,-0.0823,-0.763,1.25,0.0123,1.57,-0.258,0.74,-1.15 (inactive)
COCCOC(=O)N1C(=O)[C@@]2(c3ccccc31)[C@H](C(=O)Nc1nc3ccccc3s1)[C@H]1C(=O)O[C@H](c3ccccc3)[C@H](c3ccccc3)N1[C@@H]2c1ccc(O)cc1,0.794,-0.706 (inactive),0.288,-0.0551,0.435,0.903,0.418,1.3,0.318,1.21,1.68,1.2,0.261,0.976,1.32,1.06,-2.31,0.983,1.16,-2.88 (inactive)
COCCCN1C(=O)[C@@]2(Cc3ccccc31)c1ccccc1C(=O)N(Cc1ccccc1Cl)[C@H]2c1ccc(CO)cc1,-0.538,-0.17 (inactive),-0.126,-0.162,0.106,-0.0024,0.179,0.0462,-0.272,0.0915,-1.15,-1.53,-0.557,-0.358,-0.45,-0.0761,0.83,-0.348,-1.02,-1.13 (inactive)
COCCCNC(=O)[C@@]1(Cc2ccccc2)N=C(c2ccc(OCCCO)cc2)O[C@H]1c1ccccc1N=[N+]=[N-],0.765,-0.597 (inactive),0.385,0.0538,0.405,0.877,0.516,0.846,-0.297,0.0647,0.644,1.16,0.635,0.881,1.48,1.58,2.03,0.269,1.15,-4.34 (inactive)
C=C(C(=O)CC[C@H](OC(C)=O)c1ccc(CO)o1)C(C)C,-0.348,0.481 (inactive),-0.0264,-0.0795,0.614,0.297,0.629,0.596,-0.413,-0.0824,-0.361,-0.0631,0.384,0.4,0.853,1.01,0.191,0.299,-0.432,-2.12 (inactive)
COc1ccc([Si](C)(C)[C@H]2[C@H](CC(=O)N(CCO)Cc3ccccc3)O[C@@]3(C(=O)N(Cc4ccc(N5CCC5=O)cc4)c4ccccc43)[C@@H]2C)cc1,0.101,0.506 (inactive),-0.219,-0.141,0.339,0.888,0.371,-0.114,0.286,0.385,0.122,-0.178,0.13,0.158,0.41,0.11,0.0735,-0.143,0.429,-1.23 (inactive)
CCCCCN1CC=CC23O[C@@H]4/C=C\CCC(C)OC(=O)C4[C@H]2C(=O)N(CCO)[C@@H]3C1=O (stereo not given in full),-1.09,0.547 (inactive),-0.28,-0.172,0.905,0.663,0.0877,-0.106,-1.79,-0.773,1.31,-0.85,-0.081,-2.44,-0.869,-1.2,0.33,-0.853,-0.564,-0.967 (inactive)
O=C(NC1CC1)[C@@H]1c2ccccc2C(=O)N(Cc2ccccc2C(F)(F)F)[C@H]1c1ccc(CO)cc1,0.289,2.36 (inactive),0.0194,-0.0173,0.676,2.26,0.234,1.35,0.102,1.08,0.911,1.1,0.829,0.428,0.928,0.86,2.04,0.159,0.527,-0.945 (inactive)
